High-throughput results (PubChem BioAssay)
Pf growth 48h: P. falciparum growth inhibition at 48 hours (one generation); P. falciparum luciferase growth in erythrocytes, 48 h; Potency, µM (titrated, usually from 28.7 µM), for the others: top-dose activity change, negative = inhibition, hits mostly inhibitors; 310,000 compounds, 5.9% hits; AID 504832; also: potency is read from the fitted curve at half-maximal effect; % is scaled to controls: 0 for no effect and ±100 for the full control effect
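Erythrocytes infected with P. falciparum carrying an integrated firefly luciferase reporter (2% hematocrit, 0.1% parasitemia final) were exposed to compounds in RPMI 1640 with 0.5% Albumax at 37 C, 5% CO2. Growth inhibition was scored as reduced luminescence.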
SARS PLpro yeast: blocks SARS-CoV papain-like protease in a yeast assay. 330,000 compounds, 0.19% hits. S. cerevisiae expressing SARS-CoV PLpro, growth rescue. AID 485353. Potency, µM (doses to about 32.9 µM), inactives show at the top dose activity, positive = growth rescue, usual class: activators; calls by dose curve; also: potency is read from the fitted curve at half-maximal effect; 0% is about no effect; nearly all actives have a fitted effect of over 55% in size
Cycloheximide cs: counter-screen for Shiga toxin inhibitors: cycloheximide protein synthesis inhibition. cell reporter, cycloheximide protein synthesis inhibition counterscreen. max response, %. 300,000 compounds, 12% hits. AID 2314; in the data active = max response mostly above about 13%, no sharp cut-off; inactive = mostly below about 14%; also: read at 38.3 µM for the half of the compounds with a filed dose; 0% is about no effect
Shiga toxin inh: Shiga toxin inhibition; Vero cells, Shiga toxin protein synthesis inhibition reporter; inhibition, % at 38.7 µM; 290,000 compounds, 9.2% hits; AID 2315; in the data active = inhibition mostly above about 28%, no sharp cut-off; inactive = mostly below about 43%; also: 0% is about no effect
AMA1 RON2 block: inhibitors of Plasmodium falciparum AMA1-RON2 interaction. AlphaScreen AMA1-biotinylated RON2 peptide binding. 360,000 compounds, 0.2% hits. Potency, µM (series often up to 58.2 µM), inactives show at the top dose activity change, negative = inhibition, actives largely listed as inhibitors;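 also: potency is read from the fitted curve at half-maximal effect; 0% = vehicle wells and -100% = peptide control; nearly all actives have a fitted effect of over 45% in size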
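AMA1 (3D7) with his tag at 25 nM final met compounds first, then biotinylated RON2 peptide at 25 nM; detection used donor plus acceptor beads, 10 µg/mL apiece, read by AlphaScreen after 30 min at room temperature.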
Pf growth 96h: P. falciparum growth inhibition at 96 hour, primary screen for plastid delayed-death inhibitors | 320,000 compounds, 6.9% hits | Potency, µM (top dose mostly 28.7 µM), without a hit: top-dose activity change, negative = inhibition, actives largely listed as inhibitors | P. falciparum luciferase reporter growth, 96 h; also: potency is read from the fitted curve at half-maximal effect; % is scaled to controls: 0 for no effect and ±100 for the full control effect
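Luminescence readout: decreased luciferase signal marks inhibited growth of reporter-expressing P. falciparum in infected red cells (2% hematocrit, 0.05% parasitemia final), exposed to compound two generations (96 h, 37 C, 5% CO2).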
* = called active by the depositor; [ ] = dose if it differs, or a comment. Only some compounds are listed: those with a hit (about 19% of all), similar ones and a draw of the others. Unless noted, calls follow the shape of the dose curve; as a rule, active = well fitted curve in the direction sought with a large enough effect; inconclusive = small, poorly fitted or top-dose-only effect, or another doubt; inactive = no such curve, though single readings can be large; an effect the other way counts as inactive or inconclusive.

How did N#CCCN1CCN(S(=O)(=O)c2ccc(S(=O)(=O)N3CCCCCC3)cc2)CC1 do in these assays?
Pf growth 48h: 3%; SARS PLpro yeast: -1%; Cycloheximide cs: -3; Shiga toxin inh: 4; AMA1 RON2 block: 17%; Pf growth 96h: 170%

Results for COc1ccc(S(=O)(=O)N2CCCC2)cc1Br ?
Pf growth 48h: -22%; SARS PLpro yeast: inconclusive; Cycloheximide cs: -2; Shiga toxin inh: -3; AMA1 RON2 block: -4%; Pf growth 96h: 150%

How did COc1cc(OC)cc(-c2c(-c3cccs3)c3cc(-c4ccc(N(C)C)nc4)ccc3n2C)c1 do in these assays?
Pf growth 48h: inconclusive; SARS PLpro yeast: 1%; AMA1 RON2 block: -13%; Pf growth 96h: inconclusive

What do the screens show for `CCCC(=O)Nc1nnc(-c2ccc3c(c2)OCO3)s1`?
Pf growth 48h: 0%; SARS PLpro yeast: -4%; Cycloheximide cs: -1; Shiga toxin inh: -3; AMA1 RON2 block: -9%; Pf growth 96h: 84%

How did Cc1ccc2oc(-c3ccc(NC(=O)c4ccncc4)cc3O)nc2c1 do in these assays?
Pf growth 48h: 51%; SARS PLpro yeast: 0%; Cycloheximide cs: 29*; Shiga toxin inh: 44*; AMA1 RON2 block: 70%; Pf growth 96h: 13%

Results for Cc1ccc(Nc2nc(N)c3ccccc3n2)cc1C ?
Pf growth 48h: inconclusive; SARS PLpro yeast: -9%; Cycloheximide cs: 20*; Shiga toxin inh: 37*; AMA1 RON2 block: -7%; Pf growth 96h: inconclusive

What do the screens show for `O=C(NC(=S)NCCO)c1sc2ccccc2c1Cl`?
Pf growth 48h: 268%; SARS PLpro yeast: 0%; Cycloheximide cs: 51*; Shiga toxin inh: 111*; AMA1 RON2 block: 49%; Pf growth 96h: -11%

Results for CCC(CC)c1nnc(NC(=O)c2ccc(N3CCCC3=O)cc2)s1 ?
Pf growth 48h: 33%; SARS PLpro yeast: 3%; Cycloheximide cs: -3; Shiga toxin inh: -12; AMA1 RON2 block: -13%; Pf growth 96h: 73%

How did CSc1ccc(CN(C)CC(=O)Nc2cccc(Br)c2)cc1 do in these assays?
Pf growth 48h: 6%; SARS PLpro yeast: -11%; Cycloheximide cs: 6; Shiga toxin inh: 13; AMA1 RON2 block: 1%[11.6 µM]; Pf growth 96h: inconclusive

Results for O=C(N/N=C/c1ccc[nH]1)c1sc2ccccc2c1Cl ?
Pf growth 48h: inconclusive; SARS PLpro yeast: -18%; Cycloheximide cs: 47*; Shiga toxin inh: 146*; AMA1 RON2 block: 5%; Pf growth 96h: 6.6µM*

How did O=C(NCCc1ccc2c(c1)OCCO2)c1ccc(F)cc1 do in these assays?
Pf growth 48h: 24%; SARS PLpro yeast: 3%; Cycloheximide cs: 34*; Shiga toxin inh: 55; AMA1 RON2 block: -14%; Pf growth 96h: 284%

Results for CCc1ccc(C(=O)N/N=C/c2cccc3ccccc23)nc1 ?
Pf growth 48h: 75%; SARS PLpro yeast: -5%; Cycloheximide cs: 19*; Shiga toxin inh: 52; AMA1 RON2 block: 42%; Pf growth 96h: 25%

What do the screens show for `Cc1cc(C(=O)COc2ccc(-c3nnco3)cc2)c(C)n1Cc1ccccc1`?
Pf growth 48h: inconclusive; SARS PLpro yeast: 5%; Cycloheximide cs: 17*; Shiga toxin inh: 21; AMA1 RON2 block: 2%; Pf growth 96h: inconclusive

What do the screens show for `Clc1ccc2c(N/N=C/c3ccccc3Br)ccnc2c1`?
Pf growth 48h: 0.66µM*; SARS PLpro yeast: -87%; Cycloheximide cs: -3; Shiga toxin inh: 11; AMA1 RON2 block: 9%; Pf growth 96h: 0.52µM*

How did CC1C(=O)NN=C1C(=O)N/N=C\C(Br)=C\c1ccccc1 (stereo not drawn) do in these assays?
Pf growth 48h: 121%; SARS PLpro yeast: -3%; Cycloheximide cs: 17*; Shiga toxin inh: 53*; AMA1 RON2 block: 30%; Pf growth 96h: inconclusive

Results for Cc1ccc(/C=C/C(=O)Nc2ncc(C)s2)o1 ?
Pf growth 48h: 95%; SARS PLpro yeast: -23%; Cycloheximide cs: 47*; Shiga toxin inh: 69*; AMA1 RON2 block: -15%; Pf growth 96h: 141%

How did COc1cccc(NC(=O)CN(C)C(=O)CSc2nc(C)cc(C)n2)c1 do in these assays?
Pf growth 48h: -28%; SARS PLpro yeast: 2%; AMA1 RON2 block: 17%; Pf growth 96h: inconclusive

Results for CC(C)(C)OC(=O)N1CCc2onc(-c3ccc(Cl)cc3)c2C1=O ?
AMA1 RON2 block: 4%

What do the screens show for `O=C(CSc1ncccn1)N1CCc2ccccc2C1`?
Pf growth 48h: 0%; SARS PLpro yeast: 0%; Cycloheximide cs: 14*; Shiga toxin inh: 28; AMA1 RON2 block: 2%; Pf growth 96h: 4%

How did O=C(Nc1nc(-c2ccccn2)cs1)C1CCCC1 do in these assays?
Pf growth 48h: inconclusive; SARS PLpro yeast: 26%; Cycloheximide cs: 57*; Shiga toxin inh: 100*; AMA1 RON2 block: 53%; Pf growth 96h: inconclusive

Results for Clc1ccc(Nc2ccc(-n3ccnc3)nn2)cc1Cl ?
Pf growth 48h: 2.6µM*; SARS PLpro yeast: -27%; Cycloheximide cs: 2; Shiga toxin inh: 22; AMA1 RON2 block: 1%; Pf growth 96h: 1.9µM*

What do the screens show for `C#CCOCCOCCOCCNc1nc(N2CCN(C(=O)[C@H](CC(N)=O)n3cc(C(N)[C@H](C)CC)nn3)CC2)nc(N2CCN(C(=O)[C@H](CC(N)=O)n3cc(C(N)[C@@H](C)CC)nn3)CC2)n1` (stereo partly drawn)?
SARS PLpro yeast: -1%; AMA1 RON2 block: -23%

Results for CCOC(=O)C1=C(C)N(CCCCCC(=O)O)C(=O)NC1c1ccccc1OC(=O)c1cccs1 (stereo not drawn) ?
Pf growth 48h: -1%; SARS PLpro yeast: -5%; Cycloheximide cs: -4; Shiga toxin inh: -6; AMA1 RON2 block: -6%; Pf growth 96h: inconclusive

What do the screens show for `CCOC(=O)Cc1nnc(-c2ccccc2)o1`?
Pf growth 48h: 16%; SARS PLpro yeast: -3%; Cycloheximide cs: 22*; Shiga toxin inh: 36; AMA1 RON2 block: 44%; Pf growth 96h: inconclusive

How did CCOC(=O)N1CCN(C2CCCN(C(=O)c3cccc(Cl)c3)C2)CC1 (stereo not drawn) do in these assays?
Pf growth 48h: -16%; SARS PLpro yeast: -3%; Cycloheximide cs: -3; Shiga toxin inh: 22; AMA1 RON2 block: 9%; Pf growth 96h: inconclusive

What do the screens show for `COc1ccc(NC(=O)c2cc(-c3cccnc3)nc3c(C)c(C)ccc23)c(OC)c1`?
Pf growth 48h: inconclusive; SARS PLpro yeast: -1%; Cycloheximide cs: -1; Shiga toxin inh: -5; AMA1 RON2 block: -7%; Pf growth 96h: 0.83µM*

Results for CCOc1ccc(NC(=O)CN2CCN(C(=O)c3ccco3)CC2)cc1S(=O)(=O)N1CCCC1 ?
Pf growth 48h: inconclusive; SARS PLpro yeast: 1%; AMA1 RON2 block: -4%[11.6 µM]; Pf growth 96h: 15µM*

How did COC(=O)Nc1nc2ccccc2[nH]1 do in these assays?
AMA1 RON2 block: 18%

How did O=C(Nc1ccc(NC(=O)c2ccccc2)c2ccccc12)c1ccccc1 do in these assays?
AMA1 RON2 block: -7%
